The list is not random: actives were taken first. Their share in the collection is about 4%.
Mtb UGM inh = Mtb UDP-galactopyranose mutase inhibition; purified UGM, fluorescence polarization probe displacement; inhibition, % at 10 µM; hit rate 0.06% among 320,000; AID 504406; in the data active = inhibition above about 10%, passing the limit was not always enough
RecA splice inh = blocks M. tuberculosis RecA intein splicing | cell-free RecA intein splicing, fluorescence | inhibition, % (no concentration beside the values) | AID 2221 | P9WHJ3 | hit rate 0.75% among 290,000; in the data active = inhibition above about 30%;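 also: 0% = vehicle wells and 100% = reference inhibitor control wells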
GDH-TPI inh = GDH-TPI coupled enzyme inhibition counter-screen | GDH-TPI coupled enzyme counterscreen, NADH absorbance | inhibition, % at 4.8 µM | hit rate 1.2% among 360,000 | AID 588335; in the data active = inhibition above about 30%;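 also: 0% = DMSO wells and 100% = wells lacking the enzyme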
Mtb bLac sens = beta-lactam sensitization of Mtb H37Rv; M. tuberculosis H37Rv growth with meropenem, percent inhibition; inhibition, % at 25 µM; hit rate 0.27% among 330,000; AID 434955;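 also: growth measured after seven days incubation then overnight dye step; 0% = bacteria only wells and 100% = bacteria with antibiotic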
Mtb FBA inh = inhibits M. tuberculosis FBA enzyme. P9WQA3. purified M. tuberculosis FBA, fluorescence read-out. inhibition, % at 1 µM. hit rate 2.3% among 360,000; in the data active = inhibition above about 27%;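 also: 0% = vehicle and 100% = reference inhibitor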
Rv3671c inh = inhibits the M. tuberculosis serine protease Rv3671c. P9WHR9. inhibition, % at 5.96 µM. hit rate 0.048% among 320,000. AID 2606; in the data active = inhibition above about 38%;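 also: extracellular domain of Rv3671c used as enzyme; 0% = enzyme with DMSO and 100% = no enzyme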
Target sequence (P9WHR9 whole entry, looked up, the tested form may be a part): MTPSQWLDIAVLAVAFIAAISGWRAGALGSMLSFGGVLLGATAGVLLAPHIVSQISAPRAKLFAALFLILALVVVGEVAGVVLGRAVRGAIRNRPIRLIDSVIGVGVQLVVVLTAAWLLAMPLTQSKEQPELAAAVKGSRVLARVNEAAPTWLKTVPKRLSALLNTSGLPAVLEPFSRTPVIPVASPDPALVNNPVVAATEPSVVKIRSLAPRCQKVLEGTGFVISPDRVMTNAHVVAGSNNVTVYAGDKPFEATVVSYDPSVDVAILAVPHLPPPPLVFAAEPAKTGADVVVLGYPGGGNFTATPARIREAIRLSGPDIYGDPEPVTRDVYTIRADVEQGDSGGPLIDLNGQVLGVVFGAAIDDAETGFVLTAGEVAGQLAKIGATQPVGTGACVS
GFP chromophore = counter-screen: blocks GFP chromophore formation. EC50, µM. cell-free GFP chromophore formation, fluorescence. hit rate 83% among 2,100. shares compounds with RecA splice inh
The depositor's hits bear a star; ? = inconclusive; . = not tested or not shown. Unless noted, no rule for the calls is given here.

SMILES | Mtb UGM inh | RecA splice inh | GDH-TPI inh | Mtb bLac sens | Mtb FBA inh | Rv3671c inh | GFP chromophore
Cc1c(C(=O)Nc2nccs2)sc2nc(-c3cccs3)cc(C(F)(F)F)c12 | 0 | -6 | 14 | 99 | 10 | -17 | .
Cc1ccccc1NC(=O)C(=Cc1ccc(C(=O)O)cc1)C(=O)Nc1ccccc1C | . | 68* | -1 | . | -5 | . | 16*
COc1ccc(C)cc1NS(=O)(=O)c1cccc2nonc12 | 1 | 0 | 8 | 0 | 2 | -1 | .
COc1ccccc1N1CCN(c2cc(N3CCCC3)nc(C)n2)CC1 | 0 | 0 | 3 | 9 | 2 | 1 | .
Cc1ccc(S(=O)(=O)c2c(N)n(/N=C/c3ccco3)c3nc4ccccc4nc23)cc1 | -2 | . | 23 | 7 | 16 | -17 | .
COc1ccc(OC)c(Nc2c3ccccc3nc3ccccc23)c1 | 2 | 16 | -2 | 16 | 2 | -11 | .
COC(=O)c1ccccc1S(=O)(=O)N1CCC(NC(=O)c2ccccc2)CC1 | 0 | 45* | 1 | 4 | 2 | 6 | >38
Cc1[nH]nc2c1C(c1ccc3c(c1)OCO3)C(C#N)=C(N)O2 (stereo not drawn) | 1 | 67* | 7 | 4 | 2 | 2 | 39*
Cc1nnc(Sc2nc3ccccc3o2)c2ccccc12 | 2 | 50* | -7 | 18 | 0 | 5 | 28*
O=C(NN=C1CCCCC1)NC1CCCCC1 | -1 | -5 | 5 | -6 | 5 | -2 | .
CCOC(=O)N1CCN(C(=O)CSc2nc3c([nH]c4ccccc43)c(=O)n2C)CC1 | 3 | -2 | -7 | 6 | -2 | -14 | .
Cc1ccc(C(=O)C2C(c3ccc(-c4ccccc4[N+](=O)[O-])o3)NC(=O)NC2(O)C(F)(F)F)cc1 (stereo not drawn) | -1 | 83* | 4 | 8 | 1 | -11 | 22*
CC(C)(C)c1ccc(C(=O)NCc2nnc(SCC(=O)NCc3ccco3)o2)cc1 | 0 | 5 | -7 | ? | 2 | 6 | .
COc1ccc(C(=O)/C(=C/c2cccs2)c2nc3ccccc3o2)cc1 | 3 | 46* | 30 | 20 | 3 | -7 | >38
CCn1c(SCC(=O)OC2CCCCC2)nc2ccccc2c1=O | 1 | 16 | 7 | 98 | 4 | -2 | .
CCC(CNc1cc(OC)cc2cccnc12)NC1CCCCC1 (stereo not drawn) | 5 | 67* | 13 | 7 | -1 | 21 | 25*
Cc1ccccc1CS(=O)(=O)c1nnc([C@H](Cc2ccccc2)NC(=O)OC(C)(C)C)o1 | -1 | 41* | 0 | 13 | -2 | 2 | 12*
COC(=O)C[C@]1(C(=O)OC)CN(C#N)N(c2ccc(Cl)cc2)C12c1ccccc1-c1ccccc12 | 0 | 74* | 10 | 87 | -2 | -1 | 4.7*
O=C(CSc1nnc(NC(=O)c2c(F)cccc2F)s1)NC1CCCC1 | 1 | -2 | -7 | -11 | -1 | -5 | .
N#Cc1c(C#N)c(O)c2ccccc2c1O | 1 | 84* | 1 | -3 | -1 | -3 | 2.4*
CC(C)(C)c1c(Cl)c(O)c(-c2ccccc2)c(=O)n1-c1ccccc1 | . | 31* | -5 | . | 0 | . | >38
S=C(NCc1ccccc1)Nc1cccc2ccccc12 | 2 | 2 | 6 | -4 | 8 | 1 | .
COc1cc(Cc2nccc3cc(OC)c(OC)cc23)c(S(=O)(=O)O)cc1OC | -2 | 42* | 6 | ? | 3 | -1 | >38
CCCN1CNc2c(c(=O)[nH]c(=S)n2-c2ccc(Cl)cc2)C1 | 1 | -3 | -3 | -13 | -1 | 2 | .
Cc1ccc(S(=O)(=O)N2CCN(C(=O)/C=C/c3ccccc3)CC2)cc1C | . | . | -11 | . | 3 | . | .
SMILES | Mtb UGM inh | RecA splice inh | GDH-TPI inh | Mtb bLac sens | Mtb FBA inh | Rv3671c inh | GFP chromophore
CN(C(=O)c1cccn(Cc2ccccc2)c1=O)c1ccccc1 | 1 | -9 | 2 | 2 | 0 | 1 | .
O=C1C=C(Nc2ccccc2)c2ccccc2C1=O | . | 70* | 8 | . | -7 | . | 0.85*
O=C(NC1CCCC1)C(c1ccc(Cl)cc1)N(Cc1ccc(F)cc1)C(=O)CCl (stereo not drawn) | -4 | 67* | -8 | -1 | -2 | -3 | 2.7*
O=C(OCn1ncc(Cl)c(Cl)c1=O)c1cccc(C(F)(F)F)c1 | 0 | 94* | -4 | 100 | -1 | -26 | 1.6*
Cc1[nH][nH]c(=O)c1C(c1ccc(-c2ccc(Cl)c(Cl)c2)o1)c1c(C)[nH][nH]c1=O | 0 | 97* | 7 | 73 | -4 | -26 | 0.66*
O=c1c(Cl)c(Cl)cnn1Cc1nnc(-c2ccc(Cl)cc2)o1 | . | 37* | 1 | . | 3 | . | 9.3*
CC(C)N1CCCC(C)(C(=O)Nc2nc3ccccc3[nH]2)C1 (stereo not drawn) | . | . | 9 | . | 4 | . | .
COc1cccc(-c2[nH]nc3c2C(c2ccsc2)C(C#N)=C(N)O3)c1 (stereo not drawn) | 0 | 76* | 5 | -3 | 0 | -37 | 7.7*
CC(=O)Nc1ccc(S(=O)(=O)/N=C2\C(=O)c3ccccc3C([O-])=C2n2cc[n+](-c3ccccn3)c2)cc1 | 5 | 85* | 4 | 2 | 3 | -97 | 6.1*
CCOc1cc(/C=C/C(=O)O)ccc1OCCOc1ccc(F)cc1 | 3 | -2 | 11 | 3 | 2 | 1 | .
O=C1NCCCC2c3c(cc(Br)c(O)c3Br)OC12N1CCCCC1 (stereo not drawn) | -3 | 38* | 6 | 9 | 1 | 4 | 5.5*
Cc1ccc(C(=O)NC(=S)NNS(=O)(=O)c2ccc(C)cc2)cc1 | 4 | 41* | -10 | -6 | 3 | -3 | >38
O=S(=O)(NC(=S)c1ccccc1)c1ccc(F)cc1 | 2 | 1 | 6 | -5 | -3 | 5 | .
Cc1ccc(-c2cc(-c3ccccc3)cc(-c3ccccc3)[n+]2-c2ccccc2)cc1 | 0 | 9 | 7 | 100 | 10 | 10 | .
CCOC(=O)N1CCN(C(=O)c2cnn3ccccc23)CC1 | 1 | 1 | -24 | -12 | 2 | -19 | .
CCOC(=O)c1cnc2c(C)cc(Cl)cc2c1N1CCN(C)CC1 | -3 | -2 | 12 | -4 | 1 | -8 | .
CCN(CC)C(=O)c1sc(NC(=O)Cc2cccs2)c(C#N)c1C | -1 | 6 | 11 | 0 | 5 | 3 | .
CCN(Cc1ccc(OC)c(F)c1)C(=O)C1CCCO1 (stereo not drawn) | -1 | 0 | -5 | 3 | 2 | 0 | .
Cc1ccc(C)c(/C=C2\CCn3c2nc2cc(C(=O)O)ccc2c3=O)c1 | 3 | 2 | 7 | 0 | 4 | 3 | .
COc1cc2cc(Oc3ccc4ccc(=O)oc4c3)c(=O)oc2cc1OC(=O)C=C(C)C | -2 | -81 | . | -1 | . | 1 | .
O=C(Nc1ccccc1N(C(=O)c1ccco1)S(=O)(=O)c1cccs1)c1ccco1 | 1 | 10 | 2 | -3 | -1 | 4 | 5.8*
O=C(CCc1nnc2n(Cc3ccccc3Cl)c(=O)c3ccccc3n12)NCCCN1CCOCC1 | -3 | -8 | 6 | 1 | 3 | 5 | .
